# Assay outcomes deposited in PubChem by National Center for Advancing Translational Sciences (NCATS).
# Pf growth 96h: inhibits malaria parasite growth, 96 h. P. falciparum luciferase reporter growth, 96 h. AID 504834. Potency, µM (titrated, usually from 28.7 µM), for inactives: at the highest dose activity change, negative = inhibition, usual class: inhibitors. hit rate 6.9% among 320,000; also: % is scaled to controls: 0 for no effect and ±100 for the full control effect
#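 Luminescence readout: decreased luciferase signal marks inhibited growth of reporter-expressing P. falciparum in infected red cells (2% hematocrit, 0.05% parasitemia final), exposed to compound two generations (96 h, 37 C, 5% CO2).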
# Pf growth 48h: P. falciparum growth inhibition at 48 hours (one generation) | P. falciparum luciferase growth in erythrocytes, 48 h | Potency, µM (top dose mostly 28.7 µM), without a hit: at the highest dose activity change, negative = inhibition, most hits filed as inhibitors | hit rate 5.9% among 310,000 | AID 504832; also: % is scaled to controls: 0 for no effect and ±100 for the full control effect
#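 First compound was added to culture medium, then infected red cells at 0.1% parasitemia and 2% hematocrit (final). After incubation at 37 C under 5% CO2, luciferase detection reagent was dispensed and light output recorded.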
# AMA1 RON2 block: inhibitors of Plasmodium falciparum AMA1-RON2 interaction | AlphaScreen AMA1-biotinylated RON2 peptide binding | Potency, µM (titrated, usually from 58.2 µM), inactives show top-dose activity change, negative = inhibition, actives largely listed as inhibitors | hit rate 0.2% among 360,000 | AID 720542;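 also: 0% = vehicle wells and -100% = peptide control; nearly all actives have a fitted effect of over 45% in size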
#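 AMA1 (3D7) with his tag at 25 nM final met compounds first, then biotinylated RON2 peptide at 25 nM; detection used donor plus acceptor beads, 10 µg/mL apiece, read by AlphaScreen after 30 min at room temperature.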
# HCV inhibitor: inhibitors of hepatitis C virus infection; Huh7.5.1 HCVcc-Cre infection, luciferase reporter, 44 h; Potency, µM (series often up to 41.8 µM), inactives show at the highest dose activity change, negative = inhibition, actives largely listed as inhibitors; hit rate 3.4% among 340,000; also: % is scaled to controls: 0 for no effect and ±100 for the full control effect
#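 Seed cells (1,000/well) for 4 h; treat with compound and infect with HCVcc-Cre, moi about 0.5. Incubate 44 h, then detect luciferase activity.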
# NS1 function inh: blocks influenza NS1 protein function. Potency, µM (top dose mostly 46.1 µM), inactives show top-dose activity, positive = more growth. hit rate 0.4% among 270,000; calls by dose curve; also: actives are rising curves; nearly all actives have a fitted effect of over 50% in size
#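 Compounds were scored for reversing the slow growth caused by influenza A NS1 in S. cerevisiae, measured by optical density at 600 nm. Assay medium contained 2% galactose at pH 6.0; NS1-free yeast of the same strain were the positive control.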
# SARS PLpro yeast: inhibitors of SARS-CoV papain-like protease in yeast. S. cerevisiae expressing SARS-CoV PLpro, growth rescue. Potency, µM (top dose mostly 32.9 µM), for inactives: at the highest dose activity, positive = growth rescue, usual class: activators. hit rate 0.19% among 330,000; calls by dose curve; also: 0% is about no effect; nearly all actives have a fitted effect of over 55% in size
# An asterisk follows results filed as active; i = inactive; u = inconclusive; x = no result shown; [ ] = dose if it differs, or a comment. Shown are actives, neighbours in structure and some others; about 12% of the full set was active somewhere. Unless noted, calls follow the shape of the dose curve; as a rule, active = well fitted curve in the direction sought with a large enough effect; inconclusive = small, poorly fitted or top-dose-only effect, or another doubt; inactive = no such curve, though single readings can be large; an effect the other way counts as inactive or inconclusive. Potency is read from the fitted curve at half-maximal effect.
SMILES,Pf growth 96h,Pf growth 48h,AMA1 RON2 block,HCV inhibitor,NS1 function inh,SARS PLpro yeast
COc1ccccc1OCCNC(=O)c1ccccc1OCc1c(C)noc1C,u,-25%,-5%,10%,x,0%
CCN1C(=NCCCCO)N[C@@H](c2cccc(C(F)(F)F)c2)C(C(=O)OC)=C1C,u,u,-2%,-9%,-1%,-3%
Cc1ccc(Cl)cc1N1CCN(C(=O)CN(C2CCCCC2)S(C)(=O)=O)CC1,10µM*,u,-3%,u,6%,-34%
CC(=O)c1ccc(N2CCN(S(=O)(=O)c3ccc4ccccc4c3)CC2)cc1,5%,-4%,0%,20%,x,-15%
CCN(CC)CCNc1ncnc2c1[nH]c1ccc(OC)cc12,2%,4%,x,x,-1%,-2%
COc1ccc(Cl)cc1NC(=O)CN(C)C(=O)c1ccc(N2CCCCC2)c([N+](=O)[O-])c1,u,13µM*,-4%,u,x,x
CC1CCCC2(C1)NC(=S)N(c1ccccc1)N2 (stereo not given),66%,39%,3%,9%,-15%,-18%
O=C(Nc1ccc(NS(=O)(=O)c2ccccc2)c(Cl)c1)c1ccccc1,x,x,30%,-14%,x,x
Cc1ccc(N=Nc2c(C)[nH]n(C(N)=S)c2=O)cc1,u,u,71%,2.8µM*,x,-2%
COc1cc(-c2c(C#N)c(N)nc(SCc3ccncc3)c2C#N)cc(OC)c1OC,u,13µM*,-16%,6%,-104%,-3%
CC(=O)OC(/C(O)=C(\C#N)c1nc2ccccc2[nH]1)c1ccccc1 (stereo not given),9.3µM*,u,26%,-18%,-3%,2%
Cc1ccc(NC(=O)C(=O)NCC2OCCc3ccccc32)cc1 (stereo not given),13%,43%,-1%,2%,0%,-1%
CC(O)CNCCCOc1ccc(Cl)cc1C(C)(C)C (stereo not given),64%[5.75 µM],u,-16%,11µM*,1%,1%
CC(OC(=O)c1cc(=O)[nH]c2ccccc12)C(=O)N1C(C)CCCC1C (stereo not given),-26%,u,30%,1%,x,-6%
Cc1ccc(C2CC2c2n[nH]c(=S)n2-c2ccc(C)cc2)cc1 (stereo not given),x,-1%,53%,25µM*,12%,u
COc1ccc(S(=O)(=O)Nc2cc(C)on2)cc1,4%,24%,4%,5%,-3%,0%
O=C(Nc1ccccc1)Nc1ccc(Br)cc1F,0.37µM*,101%,9%,-10%,-12%,-19%
C(=N\Nc1nc(Nc2ccccc2)nc(N2CCOCC2)n1)/c1c[nH]c2ccccc12,u,u,30%,3.5µM*,-42%,-6%
CN(CC(=O)Nc1ccc(Cl)cc1)C(=O)CCC1CCCC1,2%,1%,23%,9%,8%,12%
CCN1CCN(Cc2ccc(NC(=O)c3cc(NC(=O)c4cnn(-c5ccccc5)c4N)cc(OC)c3)cc2C(F)(F)F)CC1,0.83µM*,1.9µM*,-12%,6%[8.37 µM],0%,0%
Cc1ccc(S(=O)(=O)N2CCN(C(=O)C(C)Cn3nc(C)c(C)c3C)CC2)cc1 (stereo not given),16%,-23%,8%,3%,5%,-2%
CC1CCN(C(=O)c2ccc([N+](=O)[O-])o2)CC1,-67%,u,0%,u,-30%,-10%
CCOC(=O)[C@@H]1[C@H]2COc3cc(OC)ccc3[C@@H]2N2C(=O)N(c3ccccc3)C(=O)[C@]12C,x,x,-7%,-2%,x,3%
CCn1cc(C(=O)N2CCc3ccccc32)c(=O)c2cc(S(=O)(=O)N3CCCC3)ccc21,12µM*,u,-15%,4%,-3%,16%
CN(CC(=O)Nc1ccccn1)S(=O)(=O)c1ccc(Cl)cc1,u,-28%,-12%,-2%,-1%,9%
SMILES,Pf growth 96h,Pf growth 48h,AMA1 RON2 block,HCV inhibitor,NS1 function inh,SARS PLpro yeast
Cc1ccc(S(=O)(=O)N(C)CCCC(=O)NC(C)(C)C)cc1,29%,-1%,13%,10%,-3%,-2%
O=C(COC(=O)c1ccc(Br)o1)Nc1nc2ccccc2s1,43%,8%,-2%,0%,-53%,-29%
COc1ccccc1CNC(=O)C1CCC(CNS(=O)(=O)c2ccc(C)cc2)CC1 (stereo not given),7.4µM*,u,10%,u,-13%,3%
Cc1nc(NC(=O)c2ccc(Cl)cc2)sc1-c1csc(Nc2cccc(F)c2)n1,2.6µM*,13µM*,x,x,10%,0%
Cc1ccc(-c2oc3ncnc(N)c3c2-c2ccc(C)cc2)cc1,10%,7.4µM*,0%,u,3%,24%
CC(=O)c1ccc(N2CCN(S(=O)(=O)c3cc4[nH]c(=O)c(=O)[nH]c4cc3C)CC2)cc1,-4%,2.3µM*,4%,11%,-4%,x
O=C(Nc1ccc(-c2csc(Nc3ccccc3)n2)cc1)c1cc([N+](=O)[O-])cc(C(F)(F)F)c1,0.47µM*,0.59µM*,-9%,u,u,2%
Cc1cccc(N2CCN(S(=O)(=O)c3cccc4nonc34)CC2)c1C,2.9µM*,-13%,u,1%,-5%,-27%
CCOC(=O)C(C#N)=C1CCN(Cc2ccccc2)CC1,7.4µM*,x,0%,-7%,3%,2%
COC(=O)[C@]1(C)N[C@H](CN(C)C(C)=O)[C@@H]2C(=O)N(C)C(=O)[C@@H]21,x,x,-2%,-4%,x,-1%
S=c1[nH]nc(COc2ccc3ccccc3c2)o1,9.3µM*,45%,35%,12%,-16%,-23%
Nc1nc(C(=O)O)c(N=Nc2ccccc2)c(=O)[nH]1,x,x,x,x,-4%,x
CCOc1ccc(OCCSc2nnnn2C2CCCCC2)cc1,10µM*,11%,21%,-27%,-23%,-11%
COc1ccc(CCc2nnc(CCC(=O)NCc3cnc4ccccn34)o2)cc1,10µM*,8%,-8%,4%,6%,-1%
Cc1c(Nc2ccc3nonc3c2[N+](=O)[O-])c(=O)n(-c2ccccc2)n1C,0.66µM*,14%,-1%,6%,x,4%
CC(C)n1cc(CN2CCC(C(=O)Nc3ccc(Oc4ccccc4F)cc3)CC2)cn1,-2%,u,8%,11µM*,-12%,1%
CN(Cc1cccs1)c1ncnc2sccc12,3%,-14%,8%,11µM*,-3%,-10%
O=C(Cn1cnc2nc3n(c2c1=O)CCC3)NCc1ccccc1,u,4%,-20%,8%,7%,0%
